Source: PubChem BioAssay (NCI)
This is part of a sample that, as a whole, favours compounds with a hit. Of some 79,000 tested, about 15% had one in any assay. Rule as the data show it: active = growth inhibition above about 70%; inactive = the rest.

Columns and labels:
[1] = NCI Yeast Anticancer Drug Screen. Data for the rad50 strain (AID 155);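 also: 0% = growth of vehicle-only cultures of the same strain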; conditions: S. cerevisiae rad50 strain growth inhibition; at 50.0 µM; hits give high values
Method in brief: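 A DNA repair-deficient yeast mutant serves as the test organism; compound-induced growth inhibition is calculated against vehicle-treated cells.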

[2] = NCI Yeast Anticancer Drug Screen. Data for the mec2-1 strain (AID 157); conditions: S. cerevisiae mec2-1 strain, at 50.0 µM, hits give high values
Method in brief: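 Yeast mec2-1 mutant treated with compound. Readout: growth inhibition vs vehicle controls.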

[3] = NCI Yeast Anticancer Drug Screen. Data for the sgs1 mgt1 strain (AID 161);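 also: 0% = growth of cultures given vehicle only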; conditions: S. cerevisiae sgs1 mgt1 strain, at 50.0 µM, hits give high values
Method in brief: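 Test agents were incubated with a DNA-repair-mutant yeast strain. Growth was then read and compared against vehicle-treated controls.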

[4] = NCI Yeast Anticancer Drug Screen. Data for the cln2 rad14 strain (AID 165);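 also: 0% = growth equal to vehicle treated cultures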; conditions: S. cerevisiae cln2 rad14 strain, at 50.0 µM, hits give high values
Method in brief: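 cln2 rad14 yeast strain; compound exposure; growth inhibition read vs vehicle controls.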

[5] = NCI Yeast Anticancer Drug Screen. Data for the bub3 strain (AID 167); conditions: S. cerevisiae bub3 mutant strain, at 50.0 µM, hits give high values
Method in brief: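 Inhibition values come from growth of compound-treated mutant yeast normalised to vehicle-treated controls.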

[6] = NCI Yeast Anticancer Drug Screen. Data for the mlh1 rad18 strain (AID 175); conditions: S. cerevisiae mlh1 rad18 strain growth inhibition; at 50.0 µM; hits give high values
Method in brief: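 Yeast w/ defined DNA-repair lesions; compound exposure; growth vs vehicle controls → % inhibition.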

Measured: growth inhibition

CCCNC1=C(OC)C(=O)C(NCCC)=C(OC)C1=O
inactive: [1] -0.3% | [2] 6.8% | [3] 9.15% | [4] -47.5% | [5] 2% | [6] -9.15%

C[n+]1c(/C=C\c2ccc(O)cc2)cc(C(N)=O)c2ccccc21
inactive: [1] 19.2% | [2] 11.8% | [3] 17.1% | [4] 2.6% | [5] 3.65% | [6] 7.7%

CCOC(=O)OC1CCCCC1c1ccccc1 (stereo not given)
inactive: [1] 13.7% | [2] -12.9% | [3] -7.15% | [4] -14.9% | [5] -20.1% | [6] -16.2%

CCOC(=O)c1c2cccccc-2nc1Nc1cccc2c(C)ccnc12
inactive: [1] 11.7% | [2] -21% | [3] -2.8% | [4] 9.7% | [5] -16.1% | [6] 5.55%

O=C(Nc1nc(C23CC4CC(CC(C4)C2)C3)cs1)c1cc2cc([N+](=O)[O-])ccc2oc1=O
inactive: [1] -12.7% | [2] -31.5% | [3] -14.8% | [4] -34.7% | [5] -15.2% | [6] -10.8%

CC(=O)OCC1OC(OC(C)=O)C(NS(=O)(=O)c2ccc(C)cc2)C(OC(C)=O)C1OC(C)=O (stereo not given)
inactive: [1] 18.3% | [2] 4.25% | [3] 18.1% | [4] 17.8% | [5] -3.65% | [6] -4.65%

CS/C1=C(\c2ccc(C)cc2)N(c2ccccc2)C(=O)C(=O)N(c2ccccc2)/C(c2ccc(C)cc2)=C(/SC)SS1
inactive: [1] 12.2% | [2] -27.1% | [3] 2.9% | [4] 3% | [5] 8% | [6] 12.5%

CC(=O)NC(Cc1cc(I)c(OC(C)=O)c(I)c1)C(=O)O (stereo not given)
inactive: [1] -4.85% | [2] -16.8% | [3] 3.45% | [4] 6% | [5] 12.4% | [6] -0.6%

CC(=O)Oc1ccc2cc(NC(=O)c3ccccc3)c(=O)oc2c1
inactive: [1] 11.8% | [2] -2.85% | [3] -1.6% | [4] -62.4% | [5] -1.9% | [6] -3.35%

N#CNC(=NCC1CCCO1)Nc1cccnc1 (stereo not given)
inactive: [1] 2.9% | [2] -9.8% | [3] -26.4% | [4] -23.4% | [5] 23.9% | [6] -2.35%

CCOC(=O)c1ccc(Nc2nc3cc(C(F)(F)F)ccc3nc2C(=O)OCC)cc1
inactive: [1] -31.2% | [2] -10.9% | [3] -31.9% | [4] -19.4% | [5] -11.7% | [6] -19.6%

CC(C)C(=O)OCc1ccccc1
inactive: [1] 0.95% | [2] -5.7% | [3] -6.75% | [4] -3.9% | [5] -10.8% | [6] -24.9%

O=C(O)Cc1cccc2nnnn12
inactive: [1] 14.2% | [2] -17.8% | [3] -7.5% | [4] 15.1% | [5] -4.75% | [6] 23.9%

C[N+]1(C)C/C(=C\c2ccc(O)cc2)C(=O)/C(=C/c2ccc(O)cc2)C1
inactive: [1] -0.75% | [2] -16.3% | [3] 4.05% | [4] -6% | [5] -9.75% | [6] -14.2%

N#CC(c1ccccc1)N(CCc1ccccc1)C(=O)Oc1ccccc1 (stereo not given)
inactive: [1] -14.6% | [2] -19.6% | [3] -8.3% | [4] -18.2% | [5] -40.3% | [6] -30.9%

CC1=NN(c2nc(N)nc(CO)n2)C(C)(C)C1
inactive: [1] 12.2% | [2] 5.75% | [3] 3.2% | [4] 5.55% | [5] 1% | [6] -72.5%

COC(=O)C(=O)C1(c2ccccc2)CCCC(CN(C)C)=C1O (stereo not given)
inactive: [1] 3.35% | [2] -0.15% | [3] 2.65% | [4] -4.95% | [5] -2.65% | [6] -12.7%

O=CCC(=O)c1ccc(Br)cc1
inactive: [1] 8.95% | [2] 3.15% | [3] 2.3% | [4] 2.45% | [5] -11.7% | [6] 6.85%

Oc1ccc([C@H]2Oc3c(c(O)cc4c3C3c5c(O)cc(O)cc5OC(c5ccc(O)cc5)(O4)[C@H]3O)CC2O)cc1 (stereo not given in full)
inactive: [1] 1.85% | [2] -4.6% | [3] -20.9% | [4] -4.65% | [5] -7% | [6] -5.75%

CC(=O)C(C)O (stereo not given)
inactive: [1] -27.8% | [2] -18.8% | [3] -15.2% | [4] -0.95% | [5] -21.4% | [6] -21.1%
